Data reported in PubChem BioAssay AID362 (NMMLSC, 2006).
The campaign covered roughly 4,300 compounds. About 60 (1%) were called active. The full list was thinned out, with actives kept by preference. Unmarked numbers belong to inactive results.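 Rule for the calls: active = inhibition of labelled peptide binding to the formyl peptide receptor of at least 65%; inactive = the rest.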

Target: fMet-Leu-Phe receptor (Homo sapiens) (UniProt P21462)
Assay: FPR binders displacing fluorescent formyl peptide, primary screen, U937-FPR cells, fMLFK-FITC, flow cytometry (AID 362);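 for inhibition: plate controls were buffer control wells for no effect and unlabeled fMLFF blocking peptide for full effect; higher means less cell fluorescence so more probe displaced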
Conditions: fMLFK-FITC displacement; active compounds read high, concentration not given here

fMet-Leu-Phe receptor (Homo sapiens), sequence (P21462 whole entry, looked up): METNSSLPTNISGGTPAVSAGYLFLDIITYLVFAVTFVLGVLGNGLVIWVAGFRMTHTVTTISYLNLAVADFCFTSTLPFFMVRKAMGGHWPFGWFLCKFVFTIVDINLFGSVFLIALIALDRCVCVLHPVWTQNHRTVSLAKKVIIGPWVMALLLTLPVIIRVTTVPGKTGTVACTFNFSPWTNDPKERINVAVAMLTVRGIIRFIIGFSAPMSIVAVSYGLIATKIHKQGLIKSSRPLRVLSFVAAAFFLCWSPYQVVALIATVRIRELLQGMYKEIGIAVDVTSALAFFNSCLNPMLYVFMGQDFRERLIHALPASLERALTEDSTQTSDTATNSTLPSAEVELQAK

Structure (SMILES)	inhibition
CC1(C)CC(=O)C2=C(C1)Nc1[nH]n(-c3ccccc3)c(=O)c1C2c1ccccc1F (stereo not drawn)	55.8%
N#CC1=C(SCC(=O)Nc2ccc(Cl)cc2)NC(=O)C(C#N)C12CCCCC2 (stereo not drawn)	52.1%
CC(C)Cn1cc(C(=O)N2CC(C)CC(C)C2)c2c3ccccc3n(C)c2c1=O (stereo not drawn)	5.3%
CCCCCCc1cc2c3c(c(=O)oc2cc1OCC(=O)O)CCCC3	47.7%
CC1(C)CC(=O)C2=C(C1)Nc1[nH]n(-c3ccccc3)c(=O)c1C2c1ccccc1Cl (stereo not drawn)	70.6% (active)
O=C(C1CCC(CNS(=O)(=O)c2ccc(Br)s2)CC1)N1CCC(Cc2ccccc2)CC1 (stereo not drawn)	inactive
CC(C)CC(C(=O)OCC(=O)c1ccc(Cl)cc1)N1C(=O)c2ccccc2C1=O (stereo not drawn)	inactive
CCOC(=O)c1cnc2ccc(OCC)cc2c1N1CCCCCC1	25.2%
COc1ccc(OC)c(C2/C(=C(/O)c3ccc(C)cc3)C(=O)C(=O)N2CC(C)C)c1 (stereo not drawn)	86.7% (active)
CCOc1cc(C2C3=C(CC(C)(C)CC3=O)OC3=C2C(=O)CC(C)(C)C3)ccc1OC(=O)c1cccc(C)c1	inactive
COc1cc2c(C(=O)N(C)c3cccc(Cl)c3)cn(CC(C)C)c(=O)c2cc1OC	inactive
COc1cc(C2C(C(=O)OC3CCCCCC3)=C(C)NC3=C2C(=O)CC(C)(C)C3)cc([N+](=O)[O-])c1O (stereo not drawn)	59.7%
CCCc1cc2c(=O)c(-c3ccc(C(=O)OCC)o3)c(C(=O)OCC)oc2cc1OC	7.1%
CCN(CCCNC(=O)Cn1cnc2sc(C)c(S(=O)(=O)N3CCC(C)CC3)c2c1=O)c1cccc(C)c1	inactive
O=C(C1CCCN(S(=O)(=O)c2ccccc2)C1)N1CCCCC1 (stereo not drawn)	7.6%
COc1cc(C(C2C(=O)CC(C)(C)CC2=O)C2C(=O)CC(C)(C)CC2=O)ccc1O	19.2%
CC(C)C(C(=O)O)N1C(=O)c2cccc([N+](=O)[O-])c2C1=O (stereo not drawn)	17.7%
CCCOC(=O)c1c(NC(=O)C2C3C=CC(C3)C2C(=O)O)sc2c1CCCC2 (stereo not drawn)	inactive
CCOC(=O)c1cnc2ccc(OC)cc2c1NC1CCCCC1	99.3% (active)
COc1cccc(C(=O)Oc2ccc(C3C4=C(CC(C)(C)CC4=O)OC4=C3C(=O)CC(C)(C)C4)cc2OC)c1	inactive
Cc1cc(NC(=O)CSc2nc3ccccc3c(=O)n2CC2CCC(C(=O)NCCc3ccccc3)CC2)no1 (stereo not drawn)	inactive
O=c1oc2cc(O)cc(O)c2c2c1CCC2	81.6% (active)

Structure (SMILES)	inhibition
COc1ccc(N2C3=C(C(=O)CC(C)(C)C3)C(c3ccc(F)cc3)C3=C2CC(C)(C)CC3=O)c(OC)c1	inactive
CCOc1cc(C(C2=C(O)CC(C)(C)CC2=O)C2=C(O)CC(C)(C)CC2=O)ccc1OC(=O)c1cccc(OC)c1	80.2% (active)
CCOc1ccc(C2C(C(=O)OCCOC(C)C)=C(C)NC3=C2C(=O)C(C(=O)OC)C(C)C3)cc1 (stereo not drawn)	39.6%
CC1CCC(C(C)C)C(OCC(O)CN2CCC(CN3C(=O)c4cccc5cccc(c45)C3=O)CC2)C1 (stereo not drawn)	93.4% (active)
CCc1cc2c(=O)c(-c3nc4ccccc4n3C)c(C(F)(F)F)oc2cc1O	inactive
COc1ccc(C2NC(=O)NC(C)=C2C(=O)OC2CCCCCC2)cc1 (stereo not drawn)	inactive
N#CCCN(C(=O)c1cc(Cl)ccc1NS(=O)(=O)c1cccc2nsnc12)C1CCCCC1	73% (active)
CCOc1ccc(C2C(C(=O)OC(C)C)=C(C)NC3=C2C(=O)C(C(=O)OC)C(C)C3)cc1 (stereo not drawn)	13.6%
CCc1cc(=O)oc2cc(OCC(=O)OC)c(Cl)cc12	inactive
O=C(CSc1nc(-c2ccccc2)nc2c1CCCC2)N1CCCCC1	86.8% (active)
CCOC(=O)c1c(-c2ccc(C)cc2)csc1NC(=O)C1CCCCC1C(=O)O (stereo not drawn)	15.5%
CCCCCC(=O)Oc1cccc(N2C(=O)C3C4CCC(C4)C3C2=O)c1 (stereo not drawn)	inactive
CCCc1ccc(Oc2c(C(F)(F)F)oc3cc(OC(C)=O)ccc3c2=O)cc1	46.4%
CC(C)Cn1cc(C(=O)N2CCN(C(=O)c3ccco3)CC2)c2c3ccccc3n(C)c2c1=O	4%
CSc1nc(OCC(=O)c2ccc(Cl)cc2)c2c3c(sc2n1)CCCC3	inactive
O=C(CCCN1C(=O)c2cccc3cccc(c23)C1=O)N1CCC(CN2C(=O)c3cccc4cccc(c34)C2=O)CC1	inactive
CCCOc1cc(OCCC)c2c3c(c(=O)oc2c1)CCCC3	7.1%
CCOc1ccccc1C(=O)NC1(C(F)(F)F)C(=O)Nc2c1c(=O)[nH]c(=O)n2-c1ccc(F)cc1 (stereo not drawn)	75.2% (active)
CC1(C)CC(=O)C2=C(C1)Nc1[nH]n(-c3ccccc3)c(=O)c1C2c1cccs1 (stereo not drawn)	50.9%
O=C(CCCCCn1c(SCC(=O)NCc2ccccc2)nc2ccccc2c1=O)NCc1ccco1	3.6%
CCSCCOC(=O)C1=C(C)NC2=C(C(=O)C(C(=O)OC)C(C)C2)C1c1c(F)cccc1Cl (stereo not drawn)	inactive
